Z-score and composite z-score data for nine compounds are collected here from PubChem BioAssay.

Assay [1] is described as follows: compound effects on lung adenocarcinoma cell viability – A549, calcein-AM fluorescence, 48 h, basal, profiling panel (AID 1162). Also: test concentration not given here. The following applies: higher = more signal.
A short description of assay [2]: compound effects on differentiated 3T3-L1 adipocyte viability – cell-based, 3T3-L1 adipocytes, calcein-AM fluorescence, 48 h, basal, profiling panel (AID 1163). Also: test concentration not given here. The following applies: 3T3-L1 adipocytes viability, higher = more signal.
The nature of assay [3]: compound effects on hepatocellular carcinoma cell viability – HepG2, calcein-AM fluorescence, 48 h, basal, profiling panel (AID 1164). Also: test concentration not given here. The following applies: higher = more signal.
Assay [4] in a line: compound effects on multiple myeloma cell viability – MM1S, calcein-AM fluorescence, 48 h, basal, profiling panel (AID 1165).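 Also: viability of MM1S multiple myeloma cells under basal unstimulated conditions; test concentration not given here.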 The note with it: higher = more signal.
Assay [5] is described as follows: calcein-AM signal in unstimulated myeloma cells – cell-based, calcein-AM fluorescence, 48 h, PK04 Diversity Set, profiling panel (AID 1166).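 Also: cells grown under basal conditions without added stimulus; test concentration not given here.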 The note with it: RPMI8226 myeloma viability, higher = more signal.
Assay [6] in a line: JC-1 mitochondrial signal, unstimulated HepG2 cells – cell-based, JC-1 fluorescence, 24 h, 100 nL compound, profiling panel (AID 1167). Also: test concentration not given here. The note with it: HepG2 mitochondrial potential, higher = more signal.
The nature of assay [7]: JC-1 mitochondrial signal, unstimulated adipocytes – cell-based, JC-1 fluorescence, 3T3-L1 adipocytes, 24 h, 100 nL compound, profiling panel (AID 1168). Also: test concentration not given here. The note with it: JC-1 mitochondrial fluorescence, higher = more signal, called active from +8 up or from −8 down.
Assay [8] in a line: JC-1 mitochondrial signal, unstimulated myeloma cells – cell-based, JC-1 fluorescence, RPMI8226, 24 h, 100 nL compound, profiling panel (AID 1169). Also: test concentration not given here. The following applies: JC-1 mitochondrial potential fluorescence, higher = more signal.
A short description of assay [9]: JC-1 mitochondrial signal, unstimulated MM1S myeloma – cell-based, JC-1 fluorescence, 24 h, 100 nL compound, profiling panel (AID 1170). Also: test concentration not given here. The following applies: MM1S mitochondrial potential, higher = more signal.
The nature of assay [10]: resazurin metabolic signal in A549 cells – cell-based, resazurin fluorescence, 24 h, PK04 Diversity Set, profiling panel (AID 1171). Also: test concentration not given here. The following applies: A549 viability, higher = more signal, called active from +8 up or from −8 down. (The colour change of resazurin is a common sign of viable cells or microbes.)
Assay [11] is described as follows: resazurin metabolic signal in HepG2 cells – cell-based, resazurin fluorescence, 24 h, PK04 Diversity Set, profiling panel (AID 1172). Also: test concentration not given here. The note with it: HepG2 viability, higher = more signal.
Assay [12] can be described thus: budding yeast growth changes without added modifier – OD600, strain BY4716, 24 h, basal condition, primary screen (AID 1173). The following applies: S. cerevisiae BY4716 growth, OD600, 24 h; higher = more signal, called active from +8 up or from −8 down.
Assay [13] can be described thus: viability profiling in MM1S myeloma cells – cell-based, resazurin fluorescence, basal, 24 h, PK04 Diversity Set, profiling panel (AID 1174). Also: test concentration not given here. The note with it: higher = more signal, called active from +8 up or from −8 down.
For assay [14], the target named is Dihydroorotate dehydrogenase (quinone), mitochondrial (Plasmodium falciparum (isolate 3D7)) (UniProt Q08210). Kind of assay: inhibition of P. falciparum DHODH – biochemical, C-terminal His tag, absorbance 600 nm, primary screen (AID 1175).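 Also: recombinant parasite enzyme with a five histidine tag at its C terminus; test concentration not given here.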 The note with it: PfDHODH enzyme, DCIP absorbance 600 nm; higher = more signal, called active from +8 up or from −8 down.
Dihydroorotate dehydrogenase (quinone), mitochondrial (Plasmodium falciparum (isolate 3D7)), sequence (Q08210 whole entry, looked up): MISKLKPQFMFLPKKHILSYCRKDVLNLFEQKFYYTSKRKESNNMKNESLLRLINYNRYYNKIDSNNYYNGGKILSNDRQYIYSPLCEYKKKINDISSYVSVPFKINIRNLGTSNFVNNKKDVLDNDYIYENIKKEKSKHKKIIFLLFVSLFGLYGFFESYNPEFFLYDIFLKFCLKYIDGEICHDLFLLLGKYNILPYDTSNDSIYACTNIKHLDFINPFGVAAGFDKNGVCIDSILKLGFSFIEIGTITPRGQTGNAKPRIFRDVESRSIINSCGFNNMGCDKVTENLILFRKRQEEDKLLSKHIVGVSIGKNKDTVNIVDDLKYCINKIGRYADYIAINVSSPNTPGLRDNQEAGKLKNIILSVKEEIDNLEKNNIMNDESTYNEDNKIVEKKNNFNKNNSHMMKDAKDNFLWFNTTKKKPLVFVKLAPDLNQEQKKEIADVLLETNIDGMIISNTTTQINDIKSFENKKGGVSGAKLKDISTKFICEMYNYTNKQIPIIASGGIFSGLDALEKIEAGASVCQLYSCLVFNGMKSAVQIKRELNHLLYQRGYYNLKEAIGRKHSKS
Assay [15] can be described thus: inhibition of PAO1 biofilm formation – strain PAO1, LB-PBS medium, absorbance 600 nm, primary screen (AID 1176). Also: test concentration not given here. The note with it: P. aeruginosa PAO1 growth/biofilm, A600, 12 h; higher = more signal.
Assay [16] in a line: growth modulation of vineyard yeast isolate – strain RM11-1a, OD600, basal, 24 h, primary screen (AID 1177).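 Also: cultures grown under basal conditions with no added stressor; test concentration not given here.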 The following applies: S. cerevisiae RM11-1a growth, OD600, 24 h; higher = more signal, called active from +8 up or from −8 down.
Assay [17] in a line: growth of efflux-deficient E. coli DRC39 – strain DRC39, OD650, 24 h, E. coli filamentation inducers, primary screen (AID 1178).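 Also: growth measured as culture turbidity by optical density at 650 nm; test concentration not given here.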 The following applies: E. coli DRC39 acrAB, higher = more signal, called active from +8 up or from −8 down.
The nature of assay [18]: growth of efflux-deficient E. coli DRC39 – strain DRC39, OD650, 48 h, E. coli filamentation inducers, primary screen (AID 1179).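 Also: screen aims at cell division blockers that make cells filament.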 The following applies: E. coli DRC39 delta-acrAB growth, higher = more signal, called active from +8 up or from −8 down.
Assay [19] is described as follows: viability profiling in RPMI8226 myeloma cells – cell-based, resazurin fluorescence, basal, 24 h, PK04 Diversity Set, profiling panel (AID 1180).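 Also: RPMI8826 multiple myeloma cell line at 5000 cells per well; test concentration not given here.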 The following applies: higher = more signal.
Assay [20] has as its target E3 ubiquitin-protein ligase XIAP (Homo sapiens) (UniProt P98170). The experiment in a line: small molecules binding XIAP protein – biophysical, small-molecule microarray, fluorescence 635 nm, primary screen (AID 1181).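 Also: score merges 667 nm emission and signal to noise over triplicate slides.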 The following applies: higher = more signal.

Molecules are shown by their SMILES. Calls of active or inactive are those of the source. Unless noted, no rule for the calls is given here.

E3 ubiquitin-protein ligase XIAP (Homo sapiens), sequence (P98170 whole entry, looked up): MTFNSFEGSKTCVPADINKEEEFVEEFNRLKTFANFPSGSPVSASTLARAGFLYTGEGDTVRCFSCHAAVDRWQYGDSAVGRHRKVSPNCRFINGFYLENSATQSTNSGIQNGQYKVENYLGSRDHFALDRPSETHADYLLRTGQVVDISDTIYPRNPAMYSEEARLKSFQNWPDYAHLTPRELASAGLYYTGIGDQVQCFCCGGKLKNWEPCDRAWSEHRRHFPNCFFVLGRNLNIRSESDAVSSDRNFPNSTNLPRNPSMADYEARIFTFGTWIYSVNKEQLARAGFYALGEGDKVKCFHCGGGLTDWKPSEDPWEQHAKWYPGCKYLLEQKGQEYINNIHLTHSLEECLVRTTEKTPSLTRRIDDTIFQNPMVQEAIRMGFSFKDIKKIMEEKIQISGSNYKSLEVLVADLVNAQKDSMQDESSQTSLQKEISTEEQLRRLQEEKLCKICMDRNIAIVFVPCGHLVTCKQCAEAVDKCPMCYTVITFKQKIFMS

For `COCCOC(=O)N1C(=O)[C@@]2(c3cc(C#CC4(O)CCCCCC4)ccc31)[C@H](c1ccc(OCCO)cc1)N1[C@H](c3ccccc3)[C@H](c3ccccc3)OC(=O)[C@H]1[C@@H]2C(=O)Nc1nc2ccccc2s1`, the z-score in [1] was 0.0809; in assay [2] it was 0.676; in assay [3] it was 0.499; in assay [4], -2.09; in assay [5], -2.15; in assay [6], -3.31. For the same compound, the z-score in assay [7] is 1.1 (inactive); in [8], -1.07; in assay [9], -1.46; in assay [10], 0.813 (inactive); in assay [11], 1.39; in assay [12], 1.46 (inactive). The z-score in [13] was -0.773 (inactive); in [15], 2.98 (inactive); in assay [16], 2.43 (inactive); in assay [17], -0.0994 (inactive); in [18] it was -0.347 (inactive); in assay [19] it was -0.494. The composite z-score is -1.19 (inactive) in assay [14] and 0.332 in assay [20].

Take `Cc1ccc(N2C(=O)c3ccccc3[C@](C)(C(=O)NCc3ccccc3)[C@@H]2c2ccc(CO)cc2)nc1`: the z-score is 0.868 in assay [1]; 0.483 in [2]; 0.197 in assay [3]; -0.169 in assay [4]; -1.46 in assay [5]; 0.191 in assay [6]. Moreover, the z-score was -0.834 (inactive) in assay [7]; -0.494 in [8]; 1.46 in assay [9]; -0.0526 (inactive) in [10]; -0.776 in assay [11]; -0.878 (inactive) in assay [12]. Moreover, the z-score in assay [13] is 1.13 (inactive); in assay [15], 0.882 (inactive); in assay [16] it was 0.741 (inactive); in assay [17], 0.349 (inactive); in assay [18], 0.329 (inactive); in [19], 0.994. Also, the composite z-score was 1.07 (inactive) in [14] and -0.0326 in assay [20].

Regarding `COCCOC(=O)N1C(=O)[C@@]2(c3cc(C#CCNC(N)=O)ccc31)[C@H](c1ccc(O)cc1)N1[C@H](c3ccccc3)[C@H](c3ccccc3)OC(=O)[C@H]1[C@@H]2C(=O)N1CCN(c2ncccn2)CC1`, the z-score was -0.652 in [1]; -0.901 in [2]; 0.527 in assay [3]; -0.0396 in assay [4]; -1.05 in [5]; -2.34 in assay [6]. The z-score was 0.703 (inactive) in assay [7]; -0.322 in assay [8]; -1.14 in assay [9]; -0.163 (inactive) in [10]; 0.392 in [11]; 2.72 (inactive) in assay [12]. Moreover, the z-score is -0.441 (inactive) in assay [13]; 2.81 (inactive) in assay [15]; 3.03 (inactive) in assay [16]; -0.123 (inactive) in assay [17]; 0.0896 (inactive) in assay [18]; -0.0784 in [19]. The composite z-score in [14] is -0.265 (inactive); in assay [20] it was -0.205.

`CN(C)CCCCNC(=O)[C@H]1C[C@H]2C(=O)N[C@@H](CCCC[N+](C)(C)C)C(=O)N2[C@H]1c1ccc(O)cc1`: the z-score was -0.0568 in assay [1]; 0.29 in assay [2]; -0.172 in assay [3]; -0.178 in assay [4]; 0.733 in assay [5]; -0.445 in assay [6]. For the same compound, the z-score is -0.763 (inactive) in assay [7]; -0.101 in assay [8]; -0.203 in assay [9]; 0.625 (inactive) in assay [10]; 0.351 in assay [11]; -0.0503 (inactive) in assay [12]. For the same compound, the z-score in assay [13] is 1.4 (inactive); in assay [15], -1.16 (inactive); in assay [16], -1.11 (inactive); in assay [17], 0.494 (inactive); in assay [18] it was 0.56 (inactive); in assay [19] it was 0.643. The composite z-score in assay [14] was -0.308 (inactive); in assay [20], -0.0599.

On to `C=C(COC)/C(=C/C[C@H](OC(C)=O)c1cccc(OCCO)c1)c1cnc2ccccc2c1`, for which the z-score in [1] is 0.858; in [2] it was 1.01; in assay [3], 0.455; in assay [4], -2.78; in assay [5] it was -0.114; in assay [6], 0.713. Also, the z-score was -0.437 (inactive) in [7]; 0.23 in assay [8]; -0.0946 in assay [9]; 0.127 (inactive) in [10]; -0.0054 in [11]; 1.02 (inactive) in [12]. Moreover, the z-score was -0.496 (inactive) in assay [13]; 0.0721 (inactive) in assay [15]; 1.56 (inactive) in assay [16]; -0.901 (inactive) in assay [17]; -0.856 (inactive) in assay [18]; -0.58 in assay [19]. The composite z-score in assay [14] is -6.23 (inactive); in assay [20], -0.0749.

With `COC(=O)C1=CC(CCCO)=CC(C)N(Cc2cccc(OC(F)(F)F)c2)C=C1C(=O)OC` (stereo not given), the z-score in [1] was 1.35; in [2], 0.0937; in assay [3] it was 0.966; in assay [4], 0.403; in assay [5], 0.286; in [6], 1.12. Moreover, the z-score in [7] is 0.612 (inactive); in [8] it was -0.0402; in assay [9], -0.645; in [10] it was -0.149 (inactive); in [11] it was 0.0252; in assay [12], -1.78 (inactive). The z-score was -0.0934 (inactive) in [13]; 0.227 (inactive) in [15]; 0.0728 (inactive) in assay [16]; 1.38 (inactive) in assay [17]; 1.21 (inactive) in assay [18]; -0.123 in assay [19]. Also, the composite z-score was -2.73 (inactive) in [14] and 0.365 in [20].

Turning to `COc1ccc(CCNC(=O)[C@@]2(Cc3ccccc3I)c3ccccc3C(=O)N(Cc3ccccc3Cl)[C@H]2c2ccc(CO)cc2)cc1`, the z-score in [1] is -0.613; in assay [2] it was -0.073; in assay [3], -0.63; in assay [4], -3.36; in [5] it was -1.92; in assay [6] it was 0.962. Further, the z-score was 0.119 (inactive) in assay [7]; -0.0808 in assay [8]; -0.413 in assay [9]; 0.109 (inactive) in [10]; -0.0135 in [11]; -0.564 (inactive) in [12]. Moreover, the z-score in [13] is 0.0755 (inactive); in [15], 0.751 (inactive); in assay [16], -0.377 (inactive); in [17], -0.432 (inactive); in assay [18] it was -0.638 (inactive); in [19], -0.978. For the same compound, the composite z-score in assay [14] is -0.902 (inactive); in assay [20], 0.262.

With `NC(=O)NCC#Cc1ccc2c(c1)[C@]1(C(=O)N2)[C@H](C(=O)N2CCN(c3ncccn3)CC2)[C@H]2C(=O)O[C@H](c3ccccc3)[C@H](c3ccccc3)N2[C@@H]1c1ccc(OCCO)cc1`, the z-score in assay [1] was 0.0404; in assay [2] it was -0.33; in [3], -1.12; in assay [4], -0.444; in assay [5], 0.86; in [6], -1.95. Besides, the z-score is 1.54 (inactive) in assay [7]; -0.504 in assay [8]; -0.445 in assay [9]; 0.75 (inactive) in [10]; 0.906 in [11]; 2.6 (inactive) in assay [12]. Also, the z-score was 0.0294 (inactive) in assay [13]; 1.91 (inactive) in [15]; 3.91 (inactive) in assay [16]; 0.436 (inactive) in assay [17]; -0.114 (inactive) in assay [18]; 0.0901 in [19]. Also, the results for the composite z-score in assay [14] and in [20] were -0.238 (inactive) and -0.202, respectively.

In the case of `[N-]=[N+]=NCc1ccccc1[C@H]1OC(c2ccc(OCCCO)cc2)=N[C@@]1(Cc1ccccc1)C(=O)NCCN1CCOCC1`, the z-score in [1] is 0.526; in assay [2], 1.06; in assay [3] it was 0.688; in [4], -2.51; in [5], -1.2; in assay [6] it was 1.51. The z-score in assay [7] is -0.0131 (inactive); in assay [8], -0.815; in [9] it was 0.45; in assay [10] it was 1.19 (inactive); in assay [11], 0.292; in [12], -1.62 (inactive). The z-score was -0.206 (inactive) in assay [13]; 1.26 (inactive) in assay [15]; -0.557 (inactive) in assay [16]; 2.89 (inactive) in assay [17]; 0.763 (inactive) in [18]; 0.16 in assay [19]. The composite z-score in assay [14] was -0.905 (inactive); in [20] it was 0.785.
